Our source for the cell viability values is the supplement of paper PMC8699584.

Several values for one entry are separate records, joined by “and”; a condition that tells them apart may be missing. Equal entries are not always repeated. Structures can show the parent of a compound that is named as a salt. ± gives the standard deviation of the averaged measurements.

The first assay deals with Molm13. Put plainly: cell viability relative to DMSO control (bortezomib = 0%); higher = less growth inhibition. The settings on record: 10 nM; 72 h. Put shortly: (§1)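 Acute myeloid leukemia cells, 1000 per well in 50 µL, were incubated for 72 h on 384-well plates with 679 approved and investigational compounds, each at a single 10 nM dose. Viability was read by CellTiter-Glo luminescence. Values were expressed as percentages through per-plate linear regression against DMSO-treated (100%) and positive-control-treated (0%) cells.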
Usually cell viability stands for a read-out of living cells in per cent, often relative to untreated cells. For the compound `FC(F)(F)c1ccc(CNc2ccc(Cc3c[nH]c4ncccc34)cn2)cc1`, the cell viability was found to be 76.9 ± 16%.

On to `CNC(=O)c1ccc(-c2cnc3ncc(Cc4ccc5ncccc5c4)n3n2)cc1F`, for which the cell viability was determined as 109 ± 3.6%.

Turning to `Cc1cnc(NC(=O)Nc2cc(Br)c(C)cc2OC[C@@H]2CNCCO2)cn1`, the cell viability turned out to be 101 ± 11%.

With `COc1cc2/c(=N/c3ccc(Br)cc3F)nc[nH]c2cc1OCC1CCN(C)CC1` [Vandetanib (ZD6474)], the cell viability was determined as 116 ± 22%.

In the case of `N#Cc1ccc(COc2ccc(-c3cccc4nc(NC(=O)C5CC5)nn34)cc2)cn1` [GLPG0634 analogue], the cell viability was found to be 107 ± 8.4%.

Take `O=c1cc(-c2cccc3c2Sc2ccccc2S3)oc(N2CCOCC2)c1`: the cell viability amounted to 104 ± 4.7%.

Consider `COc1cc(N2CCC(N)CC2)ccc1Nc1ncc(Cl)c(-c2c[nH]c3ccccc23)n1`, for which the cell viability turned out to be 86 ± 2.5%.

In the case of `NC(=O)c1ccc(NC(=O)NCc2cccc(C(=O)Nc3ccc4c(c3)CNCC4)c2)cc1`, the cell viability was determined as 117 ± 25%.

For `C#Cc1cccc(Nc2ncnc3cc4c(cc23)OCCOCCOCCO4)c1` [Icotinib Hydrochloride], the cell viability is 100 ± 4.9%.

Regarding `COc1cc(CCc2cc(NC(=O)c3ccc(N4CC(C)NC(C)C4)cc3)n[nH]2)cc(OC)c1` (stereo not given), the cell viability was determined as 102 ± 17%.

In the case of `C[C@@H]1O[C@@H](Oc2c(-c3cc(O)c(O)c(O)c3)oc3cc(O)cc(O)c3c2=O)[C@H](O)[C@H](O)[C@H]1O` [Myricetrin], the cell viability stood at 89.1 ± 14%.

In the case of `CN1CC[C@H](c2c(O)cc(O)c3c(=O)cc(-c4ccccc4Cl)oc23)[C@H](O)C1` [Flavopiridol (Alvocidib) hydrochloride], the cell viability amounted to 113.8 ± 0.38%.

With `CCOc1ccn(-c2ccc(F)cc2)c(=O)c1C(=O)Nc1ccc(Oc2ccnc(N)c2Cl)c(F)c1`, the cell viability stood at 102.7 ± 0.96%.

For `CC(C)(C)c1cc(C=C(C#N)C(N)=S)cc(C(C)(C)C)c1O`, the cell viability stood at 108 ± 5.4%.

With `COc1cc(C(=O)N2CCC(N3CCN(C)CC3)CC2)ccc1Nc1ncc2c(n1)N(C)c1ccccc1C(=O)N2C`, the cell viability worked out at 97.52 ± 0.43%.

As to `C=CC(=O)Nc1cccc(Nc2nc(Nc3ccc(N4CCN(C(C)=O)CC4)cc3OC)ncc2C(F)(F)F)c1` [Rociletinib (CO-1686, AVL-301)], the cell viability is 108 ± 10%.

As for `O=C(NCCCNc1nc(Nc2cccc(CN3CCOCC3)c2)ncc1C1CC1)C1CCC1`, the cell viability amounted to 86.2 ± 18%.

With `N#CC1(c2ccc(NC(=O)c3cccnc3NCc3ccncc3)cc2)CCCC1` [Apatinib], the cell viability was 113 ± 10%.

Regarding `CCOc1cc2ncc(C#N)c(Nc3ccc(F)c(Cl)c3)c2cc1NC(=O)/C=C/CN(C)C` [Pelitinib (EKB-569)], the cell viability worked out at 104 ± 12%.

Turning to `COc1cc(Nc2ncc(F)c(Nc3ccc4c(n3)N(COP(=O)(O)O)C(=O)C(C)(C)O4)n2)cc(OC)c1OC` [Fostamatinib (R788)], the cell viability was 99.7 ± 0.34%.

Take `CNCc1ccc(-c2cc(-c3nc(-c4ccc(S(=O)(=O)C(C)C)cc4)cnc3N)on2)cc1`: the cell viability was found to be 106 ± 1.8%.

On to `CCN(CC)CCCCNc1ncc2cc(-c3cc(OC)cc(OC)c3)c(NC(=O)NC(C)(C)C)nc2n1`, for which the cell viability is 114% and 117%.

As for `N#CCC(=O)NN` [Cyanoacetohydrazide], the cell viability came to 128 ± 1.3%.

Turning to `Cn1cc(-c2cnn3c(N)c(Br)c([C@@H]4CCCNC4)nc23)cn1`, the cell viability is 92.5 ± 4.6%.

As to `CCCC(CCC)C(=O)O` [Valproic Acid (sodium salt)], the cell viability is 100 ± 10%.

As to `N#CCNC(=O)c1ccc(-c2ccnc(Nc3ccc(N4CCOCC4)cc3)n2)cc1` [Momelotinib (CYT387)], the cell viability came to 98.5 ± 17%.

For `Nc1nc(N)c2nc(-c3cccc(O)c3)c(-c3cccc(O)c3)nc2n1`, the cell viability stood at 96.7 ± 5%.

As to `CCCS(=O)(=O)Nc1ccc(F)c(C(=O)c2c[nH]c3ncc(Cl)cc23)c1F`, the cell viability is 104 ± 8.2%.

With `Cn1sc(=O)n(Cc2ccccc2)c1=O`, the cell viability was determined as 90.9 ± 6.1%.

In the case of `CC1(C)CC(=O)C2=C(C1)NC(=S)NC2c1cccc(O)c1` (stereo not given) [Dimethylenastron], the cell viability worked out at 91 ± 2.6%.

As to `Cc1ncc(-c2ccnc(Nc3ccc(S(C)(=O)=O)cc3)n2)n1C(C)C`, the cell viability worked out at 102 ± 14%.

Regarding `O=c1cc(N2CCOCC2)oc2c(-c3ccccc3)cccc12`, the cell viability stood at 107 ± 28%.

For `Oc1cccc(-c2nc(N3CCOCC3)c3sccc3n2)c1` [PI3-Kinase ? Inhibitor 2], the cell viability was 108.6 ± 0.5%.

For the compound `COc1ccc(C2CC(=O)c3c(O)cc(OC4OC(COC5OC(C)C(O)C(O)C5O)C(O)C(O)C4O)cc3O2)cc1OC` (stereo not given) [Methyl hesperidin], the cell viability turned out to be 109 ± 12%.

On to `O=C(O)c1ccc(-c2c[nH]c3ncc(-c4ccccc4)cc23)cc1C1CCCC1`, for which the cell viability was determined as 107 ± 1.1%.

Regarding `C#Cc1cccc(Nc2ncnc3cc(OCCOC)c(OCCOC)cc23)c1` [Erlotinib hydrochloride], the cell viability was determined as 108 ± 9.8%.

In the case of `COc1cc2nccc(Oc3ccc(NC(=O)Nc4ccc(F)cc4F)c(F)c3)c2cc1OC`, the cell viability was 98.1 ± 2.7%.

Turning to `CN(C)C/C=C/C(=O)Nc1cc2c(Nc3ccc(F)c(Cl)c3)ncnc2cc1O[C@H]1CCOC1` [Afatinib (BIBW2992)], the cell viability was determined as 87.5 ± 7.3%.

As for `N#CC(c1ccnc(OCc2ccc(CN3CCOCC3)cc2)n1)c1nc2ccccc2s1` (stereo not given), the cell viability was 107 ± 20%.

As to `CC(C)(C)Cn1c(N)nc2ccc(-c3[nH]c(C(C)(C)C)nc3-c3ccc(F)cc3)nc21`, the cell viability stood at 100 ± 12%.

Another assay has as its system Mv4-11. The description is as above. The settings on record: 10 nM; 72 h. In outline:
as §1
Turning to `FC(F)(F)c1ccc(CNc2ccc(Cc3c[nH]c4ncccc34)cn2)cc1`, the cell viability came out at 110 ± 3.2%.

For the compound `CNC(=O)c1ccc(-c2cnc3ncc(Cc4ccc5ncccc5c4)n3n2)cc1F`, the cell viability stood at 108 ± 6.8%.

`Cc1cnc(NC(=O)Nc2cc(Br)c(C)cc2OC[C@@H]2CNCCO2)cn1`: the cell viability came out at 109 ± 8.1%.

As to `COc1cc2/c(=N/c3ccc(Br)cc3F)nc[nH]c2cc1OCC1CCN(C)CC1` [Vandetanib (ZD6474)], the cell viability came out at 117 ± 41%.

With `N#Cc1ccc(COc2ccc(-c3cccc4nc(NC(=O)C5CC5)nn34)cc2)cn1` [GLPG0634 analogue], the cell viability was determined as 119 ± 3.4%.

As to `O=c1cc(-c2cccc3c2Sc2ccccc2S3)oc(N2CCOCC2)c1`, the cell viability amounted to 103 ± 28%.

Take `COc1cc(N2CCC(N)CC2)ccc1Nc1ncc(Cl)c(-c2c[nH]c3ccccc23)n1`: the cell viability was found to be 93.3 ± 5.9%.

On to `NC(=O)c1ccc(NC(=O)NCc2cccc(C(=O)Nc3ccc4c(c3)CNCC4)c2)cc1`, for which the cell viability was determined as 119 ± 19%.

With `C#Cc1cccc(Nc2ncnc3cc4c(cc23)OCCOCCOCCO4)c1` [Icotinib Hydrochloride], the cell viability was 105 ± 9.2%.

On to `COc1cc(CCc2cc(NC(=O)c3ccc(N4CC(C)NC(C)C4)cc3)n[nH]2)cc(OC)c1` (stereo not given), for which the cell viability came out at 99.5 ± 2%.

For `C[C@@H]1O[C@@H](Oc2c(-c3cc(O)c(O)c(O)c3)oc3cc(O)cc(O)c3c2=O)[C@H](O)[C@H](O)[C@H]1O` [Myricetrin], the cell viability was found to be 112 ± 35%.

As for `CN1CC[C@H](c2c(O)cc(O)c3c(=O)cc(-c4ccccc4Cl)oc23)[C@H](O)C1` [Flavopiridol (Alvocidib) hydrochloride], the cell viability was found to be 100 ± 3.2%.

For the compound `CCOc1ccn(-c2ccc(F)cc2)c(=O)c1C(=O)Nc1ccc(Oc2ccnc(N)c2Cl)c(F)c1`, the cell viability was found to be 114 ± 7%.

`CC(C)(C)c1cc(C=C(C#N)C(N)=S)cc(C(C)(C)C)c1O`: the cell viability was found to be 111 ± 3.4%.

With `COc1cc(C(=O)N2CCC(N3CCN(C)CC3)CC2)ccc1Nc1ncc2c(n1)N(C)c1ccccc1C(=O)N2C`, the cell viability stood at 104 ± 5.1%.

As for `C=CC(=O)Nc1cccc(Nc2nc(Nc3ccc(N4CCN(C(C)=O)CC4)cc3OC)ncc2C(F)(F)F)c1` [Rociletinib (CO-1686, AVL-301)], the cell viability was 110 ± 1.6%.

With `O=C(NCCCNc1nc(Nc2cccc(CN3CCOCC3)c2)ncc1C1CC1)C1CCC1`, the cell viability worked out at 106 ± 28%.

Turning to `N#CC1(c2ccc(NC(=O)c3cccnc3NCc3ccncc3)cc2)CCCC1` [Apatinib], the cell viability came out at 110 ± 1.5%.

`CCOc1cc2ncc(C#N)c(Nc3ccc(F)c(Cl)c3)c2cc1NC(=O)/C=C/CN(C)C` [Pelitinib (EKB-569)]: the cell viability is 104 ± 3.4%.

In the case of `COc1cc(Nc2ncc(F)c(Nc3ccc4c(n3)N(COP(=O)(O)O)C(=O)C(C)(C)O4)n2)cc(OC)c1OC` [Fostamatinib (R788)], the cell viability was determined as 104 ± 1.8%.

Consider `CNCc1ccc(-c2cc(-c3nc(-c4ccc(S(=O)(=O)C(C)C)cc4)cnc3N)on2)cc1`, for which the cell viability amounted to 101 ± 18%.

With `CCN(CC)CCCCNc1ncc2cc(-c3cc(OC)cc(OC)c3)c(NC(=O)NC(C)(C)C)nc2n1`, the cell viability is 113% and 119%.

For the compound `N#CCC(=O)NN` [Cyanoacetohydrazide], the cell viability is 109 ± 22%.

As for `Cn1cc(-c2cnn3c(N)c(Br)c([C@@H]4CCCNC4)nc23)cn1`, the cell viability stood at 104 ± 4.8%.

As to `CCCC(CCC)C(=O)O` [Valproic Acid (sodium salt)], the cell viability came out at 104 ± 10%.

In the case of `N#CCNC(=O)c1ccc(-c2ccnc(Nc3ccc(N4CCOCC4)cc3)n2)cc1` [Momelotinib (CYT387)], the cell viability amounted to 110 ± 16%.

In the case of `Nc1nc(N)c2nc(-c3cccc(O)c3)c(-c3cccc(O)c3)nc2n1`, the cell viability stood at 120 ± 11%.

For the compound `CCCS(=O)(=O)Nc1ccc(F)c(C(=O)c2c[nH]c3ncc(Cl)cc23)c1F`, the cell viability is 135 ± 12%.

`Cn1sc(=O)n(Cc2ccccc2)c1=O`: the cell viability amounted to 108 ± 21%.

As to `CC1(C)CC(=O)C2=C(C1)NC(=S)NC2c1cccc(O)c1` (stereo not given) [Dimethylenastron], the cell viability was 109 ± 4.5%.

As to `Cc1ncc(-c2ccnc(Nc3ccc(S(C)(=O)=O)cc3)n2)n1C(C)C`, the cell viability worked out at 122 ± 13%.

For the compound `O=c1cc(N2CCOCC2)oc2c(-c3ccccc3)cccc12`, the cell viability was found to be 104 ± 16%.

As for `Oc1cccc(-c2nc(N3CCOCC3)c3sccc3n2)c1` [PI3-Kinase ? Inhibitor 2], the cell viability worked out at 120 ± 22%.

Take `COc1ccc(C2CC(=O)c3c(O)cc(OC4OC(COC5OC(C)C(O)C(O)C5O)C(O)C(O)C4O)cc3O2)cc1OC` (stereo not given) [Methyl hesperidin]: the cell viability worked out at 117 ± 20%.

As for `O=C(O)c1ccc(-c2c[nH]c3ncc(-c4ccccc4)cc23)cc1C1CCCC1`, the cell viability stood at 96 ± 2.7%.

In the case of `C#Cc1cccc(Nc2ncnc3cc(OCCOC)c(OCCOC)cc23)c1` [Erlotinib hydrochloride], the cell viability was 121 ± 20%.

Consider `COc1cc2nccc(Oc3ccc(NC(=O)Nc4ccc(F)cc4F)c(F)c3)c2cc1OC`, for which the cell viability is 103 ± 5.7%.

In the case of `CN(C)C/C=C/C(=O)Nc1cc2c(Nc3ccc(F)c(Cl)c3)ncnc2cc1O[C@H]1CCOC1` [Afatinib (BIBW2992)], the cell viability was 97.7 ± 6.9%.

With `N#CC(c1ccnc(OCc2ccc(CN3CCOCC3)cc2)n1)c1nc2ccccc2s1` (stereo not given), the cell viability stood at 109 ± 11%.

Regarding `CC(C)(C)Cn1c(N)nc2ccc(-c3[nH]c(C(C)(C)C)nc3-c3ccc(F)cc3)nc21`, the cell viability is 84.9 ± 21%.
